Compound activity as filed in PubChem.
CHOP inh – inhibitors of CHOP induction in ER stress response. CHO-K1 CHOP-promoter luciferase, tunicamycin-induced, 15-18 h. inhibition, % at 10 µM. actives 3.8% (n = 220,000). AID 2732;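 active means compounds that reduced the stress-induced luciferase reporter signal by more than about 70% of percent inhibition, limit read from the data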
CF NFkB inh – blocks PAF-induced NF-kB reporter in cystic fibrosis cells. inhibition, % at 5 µM. KKLEB NF-kB-GFP reporter, GFP fluorescence overnight. AID 588850. actives 0.86% (n = 360,000);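 active means at least 50% inhibition at 5 µM, scaled per plate between neutral and stimulator controls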;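 further: PAF is a Pseudomonas aeruginosa culture filtrate used as stimulus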
HIF-2a inh – inhibitors of HIF-2a; 786-0 RCC cells HIF-2a reporter, luciferase luminescence, overnight; inhibition, % at 18.8 µM; actives 0.72% (n = 360,000);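 active means inhibition of the luminescence signal of 40% or more relative to plate controls, in a single-dose primary screen at 18.75 µM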
KKLEB tox – counter-screen for CF NF-kB inhibitors: cytotoxicity. AID 602141. KKLEB CF airway cells viability, ATPlite luminescence, overnight; active compounds read low; cells stimulated with P. aeruginosa culture filtrate. activity change (cytotoxicity), % at 5 µM. actives 0.36% (n = 360,000);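 active means corrected activity change at or below -50% at 5 µM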
Peg3 prom inh – inhibitors of Peg3 promoter | inhibition, % at 20 µM | HeLa PEG-Prom luciferase reporter, luminescence, overnight | actives 1.7% (n = 360,000);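 active means inhibition of at least 50% at 20 µM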
TRPM1 prom inh – inhibitors of MITF-driven TRPM1 promoter in melanoma cells; SK-MEL-5 TRPM1 promoter luciferase, 24 h; inhibition, % at 12.5 µM; actives 0.83% (n = 330,000);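 active means mean inhibition across replicates of 60% or more, whatever share of single replicates reaches that level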
CF NFkB conf – confirmation of cystic fibrosis induced NF-kB inhibitors; shares compounds with CF NFkB inh; KKLEB CF airway cells, PAF-induced NF-kB-GFP fluorescence, overnight; inhibition, % at 5 µM; actives 64% (n = 1,300); AID 602472; in the data active means inhibition above about 40%;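 further: stimulus PAF is a Pseudomonas aeruginosa filtrate and not platelet activating factor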
Numbers stand for hits. Shown are actives, neighbours in structure and some others; about 4.3% of the full set was active somewhere.

`CC(=O)c1ccc(-c2ccc(C(=O)NCC(c3ccc(F)cc3)N3CCOCC3)o2)cc1` (stereo not given) gave CF NFkB inh inactive, HIF-2a inh inactive, KKLEB tox inactive, Peg3 prom inh inactive and TRPM1 prom inh inactive.
`O=C(Nc1sc2c(c1C(=O)O)CCC2)c1ccco1` gave CHOP inh inactive, CF NFkB inh inactive, HIF-2a inh inactive, KKLEB tox inactive, Peg3 prom inh inactive and TRPM1 prom inh inactive.
For Cc1cccc(C)c1NC(=O)C[N+](C)(C)C the results were CHOP inh inactive.
For Cn1c(N2CCN(C(c3ccccc3)c3ccccc3)CC2)nc2c1c(=O)[nH]c(=O)n2C the results were CF NFkB inh 68.9, HIF-2a inh inactive, KKLEB tox inactive, Peg3 prom inh inactive, TRPM1 prom inh inactive and CF NFkB conf 83.9.
Screening COc1ccc(NC(=O)Nc2nnc(Cc3ccccc3)s2)cc1 returned CF NFkB inh inactive, HIF-2a inh inactive, KKLEB tox inactive and Peg3 prom inh inactive.
CCN(CC)CCN(C(=O)CCS(=O)(=O)c1ccccc1)c1nc2c(C)cc(C)cc2s1 was read as CF NFkB inh 73, HIF-2a inh inactive, KKLEB tox inactive, Peg3 prom inh 57, TRPM1 prom inh inactive and CF NFkB conf 70.
`CCN(CC(=O)Nc1c(F)cccc1F)C(=O)c1cc(S(=O)(=O)N(C)C)ccc1N1CCCC1` gave CF NFkB inh inactive, HIF-2a inh inactive, KKLEB tox inactive, Peg3 prom inh inactive and TRPM1 prom inh inactive.
O=C(CSc1nnc(CNC(=O)c2cccs2)o1)Nc1cccc(Cl)c1 was read as CF NFkB inh inactive, HIF-2a inh inactive, KKLEB tox inactive, Peg3 prom inh inactive and TRPM1 prom inh inactive.
CC1CCN(CC2C(=O)O[C@@H]3C[C@@]4(C)CCC[C@H](C)C4=C[C@H]23)CC(C)(C)C1 (stereo not given in full) was read as CF NFkB inh 84, HIF-2a inh inactive, KKLEB tox inactive, Peg3 prom inh inactive, TRPM1 prom inh 74 and CF NFkB conf inactive.
For COc1ccc(/C=C/C(=O)c2ccc(C)c([N+](=O)[O-])c2)cc1O the results were CHOP inh inactive, CF NFkB inh inactive, HIF-2a inh inactive, KKLEB tox inactive, Peg3 prom inh inactive and TRPM1 prom inh inactive.
`COc1ccccc1C(NC(C)=O)c1cc(Cl)c2cccnc2c1O` (stereo not given) gave CF NFkB inh inactive, HIF-2a inh inactive, KKLEB tox inactive, Peg3 prom inh inactive and TRPM1 prom inh inactive.
`O=C(Nc1nc2ccc(F)cc2s1)C1CCN(S(=O)(=O)c2cc([N+](=O)[O-])ccc2Cl)CC1` gave CHOP inh 90, CF NFkB inh 79, HIF-2a inh inactive, KKLEB tox inactive, Peg3 prom inh inactive, TRPM1 prom inh inactive and CF NFkB conf 72.
`COc1ccccc1NS(=O)(=O)c1cccc(-n2c(O)c(C=Nc3ccccc3C(=O)O)c3ccccc3c2=O)c1` gave CHOP inh inactive, CF NFkB inh 86, HIF-2a inh inactive, KKLEB tox inactive, Peg3 prom inh inactive, TRPM1 prom inh inactive and CF NFkB conf 93.
For COc1ccc(NC(=O)CN(C)CC(=O)Nc2cccc(S(=O)(=O)N(C)c3ccccc3)c2)cc1 the results were CHOP inh inactive, CF NFkB inh inactive, HIF-2a inh inactive, KKLEB tox inactive, Peg3 prom inh inactive and TRPM1 prom inh inactive.
For COC(=O)[C@H]1C[C@@]2(O)CN(S(=O)(=O)c3ccc(C)cc3)C[C@@]2(OC(=O)NC2CCCC2)C[C@H]1C(=O)OC the results were CF NFkB inh inactive, HIF-2a inh inactive, KKLEB tox inactive and Peg3 prom inh inactive.
`C=C(C)COc1ccc(-c2[nH]ncc2-c2ccc(OC)cc2)c(O)c1` gave CHOP inh inactive, CF NFkB inh 53.2, HIF-2a inh inactive, KKLEB tox inactive, Peg3 prom inh inactive, TRPM1 prom inh inactive and CF NFkB conf 72.3.
`CCCCCCCCCc1nc2sc3c(c2c(=O)n1NC(=O)c1ccc([N+](=O)[O-])cc1)CC(C)(C)OC3` gave CHOP inh inactive, CF NFkB inh 55.3, HIF-2a inh inactive, KKLEB tox inactive, Peg3 prom inh inactive, TRPM1 prom inh inactive and CF NFkB conf 62.1.
`CCCOc1ccc(Cc2c(O)nc(SC)[nH]c2=O)cc1` gave CF NFkB inh inactive, HIF-2a inh inactive, KKLEB tox inactive, Peg3 prom inh inactive and TRPM1 prom inh inactive.
For COc1cc(C(=O)Nc2ccc3nc(N4CCN(C)CC4)cc(C)c3c2)cc(OC)c1OC the results were CF NFkB inh inactive, HIF-2a inh inactive, KKLEB tox inactive and Peg3 prom inh inactive.
COc1ccc(NC(=O)Cn2ncn3nc(-c4ccc(OC)cc4)cc3c2=O)cc1 was read as CF NFkB inh 54, HIF-2a inh inactive, KKLEB tox inactive, Peg3 prom inh inactive, TRPM1 prom inh inactive and CF NFkB conf 55.
COc1ccc(-c2cnc(N)nc2-c2ccc(OC)cc2O)cc1 was read as CHOP inh inactive, CF NFkB inh 56.0, HIF-2a inh inactive, KKLEB tox inactive, Peg3 prom inh inactive, TRPM1 prom inh inactive and CF NFkB conf 51.3.
CC(C)C1C(=O)N(Cc2cn(Cc3ccco3)nn2)CCS(=O)(=O)N1Cc1ccc(-c2ccc(F)cc2)cc1 (stereo not given) was read as CF NFkB inh 55.9, HIF-2a inh inactive, KKLEB tox inactive, Peg3 prom inh inactive and CF NFkB conf inactive.
For Cc1nc([N+](=O)[O-])c(Sc2nc3ccccc3n2C)n1Cc1ccccc1 the results were CHOP inh inactive, CF NFkB inh 65, HIF-2a inh inactive, KKLEB tox inactive, Peg3 prom inh inactive, TRPM1 prom inh 63 and CF NFkB conf 56.
`Cc1cccc(-n2ncc3c2CCCC3NC(=O)C2=CC(=O)CC(C)(C)O2)c1C` (stereo not given) gave CF NFkB inh inactive, HIF-2a inh inactive, KKLEB tox inactive, Peg3 prom inh inactive and TRPM1 prom inh inactive.
For Nc1cc(=O)[nH]c(SCC(=O)N2N=C(c3ccc(Cl)cc3)CC2c2ccco2)n1 (stereo not given) the results were CHOP inh inactive, CF NFkB inh inactive, HIF-2a inh inactive, KKLEB tox inactive, Peg3 prom inh inactive and TRPM1 prom inh inactive.
For CC[C@@H](C(=O)[C@@H](C)[C@@H](O)[C@H](C)[C@@H]1O[C@@H]([C@@H](CC)C(=O)O)CC[C@@H]1C)[C@H]1O[C@]2(C=C[C@@H](O)[C@]3(CC[C@@](C)([C@H]4CC[C@](O)(CC)[C@H](C)O4)O3)O2)[C@H](C)C[C@@H]1C the results were CF NFkB inh 69, HIF-2a inh inactive, KKLEB tox inactive, Peg3 prom inh 101, TRPM1 prom inh 78 and CF NFkB conf 105.
Cn1c(=O)n(CCOc2ccccc2Cl)c2ccccc21 was read as CHOP inh inactive, CF NFkB inh inactive, HIF-2a inh inactive, KKLEB tox inactive, Peg3 prom inh inactive and TRPM1 prom inh inactive.
For Cc1ccc(NC(=O)/C=C/c2ccco2)nc1 the results were CHOP inh inactive, CF NFkB inh 65.1, HIF-2a inh inactive, KKLEB tox inactive, Peg3 prom inh inactive, TRPM1 prom inh inactive and CF NFkB conf 73.3.
